{"source": "paper PMC4336329", "about": "(PLoS ONE, 2015)", "note": "The whole screen tested about 310,000 compounds, of which about 14,000 (4.5%) showed an effect of 50% or more. The effect is printed as a negative number. The entries come from a sample that favours strong results as a whole.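 Note: peak tail current of the secondary pulse compared with the same well before compound.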", "data": [{"target": "human ether-à-go-go-related gene (hERG) potassium channel (human, UniProt Q12809)", "sequence (Q12809 whole entry, looked up)": "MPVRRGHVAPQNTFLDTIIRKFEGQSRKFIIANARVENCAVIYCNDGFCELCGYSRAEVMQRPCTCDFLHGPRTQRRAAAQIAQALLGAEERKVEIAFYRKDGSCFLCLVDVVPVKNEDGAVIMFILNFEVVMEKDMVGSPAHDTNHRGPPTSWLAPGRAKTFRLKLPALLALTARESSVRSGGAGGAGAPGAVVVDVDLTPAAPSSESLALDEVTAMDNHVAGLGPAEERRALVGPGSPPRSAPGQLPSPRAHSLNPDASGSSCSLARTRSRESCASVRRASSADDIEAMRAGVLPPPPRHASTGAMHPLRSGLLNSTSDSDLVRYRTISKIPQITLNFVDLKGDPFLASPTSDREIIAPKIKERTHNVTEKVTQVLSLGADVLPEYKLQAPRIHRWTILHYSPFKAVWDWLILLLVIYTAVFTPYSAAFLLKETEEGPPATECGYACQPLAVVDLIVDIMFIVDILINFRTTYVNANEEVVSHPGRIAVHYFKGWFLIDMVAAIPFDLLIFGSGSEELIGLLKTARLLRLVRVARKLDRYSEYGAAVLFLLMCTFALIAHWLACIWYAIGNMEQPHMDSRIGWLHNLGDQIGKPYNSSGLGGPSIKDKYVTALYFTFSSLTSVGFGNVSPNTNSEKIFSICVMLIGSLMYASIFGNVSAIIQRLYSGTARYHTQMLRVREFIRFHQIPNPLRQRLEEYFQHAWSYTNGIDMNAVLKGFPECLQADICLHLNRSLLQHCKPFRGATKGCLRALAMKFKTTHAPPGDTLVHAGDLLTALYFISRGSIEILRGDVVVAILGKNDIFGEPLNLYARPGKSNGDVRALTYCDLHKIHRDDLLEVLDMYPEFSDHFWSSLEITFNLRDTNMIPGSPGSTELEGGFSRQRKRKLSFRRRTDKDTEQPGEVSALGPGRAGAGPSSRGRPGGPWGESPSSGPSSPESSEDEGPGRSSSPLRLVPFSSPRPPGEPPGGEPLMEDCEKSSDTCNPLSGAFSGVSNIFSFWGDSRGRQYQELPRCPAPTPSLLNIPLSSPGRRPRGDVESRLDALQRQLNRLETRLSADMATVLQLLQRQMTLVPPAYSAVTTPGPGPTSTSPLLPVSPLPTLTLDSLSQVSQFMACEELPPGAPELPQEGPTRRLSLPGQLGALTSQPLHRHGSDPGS", "assay": "primary screen, population patch clamp on CHO cells stably expressing hERG; higher = less effect of the substance", "units": {"hERG current change (%, negative = inhibition) at 10uM": "%"}, "values": [{"smiles": "CC(C)(C)c1ccc(/C=N/OCC(=O)NCc2ccc(F)cc2)cc1", "hERG current change (%, negative = inhibition) at 10uM": -2.59}, {"smiles": "O=C(c1ccc(OC2CCN(C/C=C/c3ccccc3)CC2)cc1)N1CCCC1", "hERG current change (%, negative = inhibition) at 10uM": -75.7}, {"smiles": "COCCNC(=O)c1cc(-c2ccncc2)nc2ccc(S(=O)(=O)N3CCOCC3)cc12", "hERG current change (%, negative = inhibition) at 10uM": -32.3}, {"smiles": "COc1ccc(CNC2CC(=O)N(C)C2=O)cc1", "note": "(stereo not shown)", "hERG current change (%, negative = inhibition) at 10uM": 13.6}, {"smiles": "Cc1ccc(C)c(N2CCN(C(=O)CN(C)S(=O)(=O)c3ccc4c(c3)CCC(=O)N4)CC2)c1", "hERG current change (%, negative = inhibition) at 10uM": -41.5}, {"smiles": "CCN(CC)Cc1cc(C(=O)O)c(C)o1", "hERG current change (%, negative = inhibition) at 10uM": 19.4}, {"smiles": "CCC(=O)N1N=C(c2ccccc2)CC1c1ccc([N+](=O)[O-])cc1", "note": "(stereo not shown)", "hERG current change (%, negative = inhibition) at 10uM": -53.4}, {"smiles": "O=C(Nc1cnn(Cc2ccc(Cl)cc2)c1)c1ccc([N+](=O)[O-])cc1", "hERG current change (%, negative = inhibition) at 10uM": -31.4}, {"smiles": "COc1c(Cl)cc(Cl)cc1C(=O)Nc1ccc(NC(=O)c2cccs2)cc1", "hERG current change (%, negative = inhibition) at 10uM": 13.2}, {"smiles": "O=C(c1cc(COc2c(F)cccc2F)on1)N1CCN(C2CCCCC2)CC1", "hERG current change (%, negative = inhibition) at 10uM": -52}, {"smiles": "COc1ccc(CCN(C)Cc2ccc(C(=O)Nc3ccccc3)cc2)cc1OC", "hERG current change (%, negative = inhibition) at 10uM": -67.3}, {"smiles": "CCOc1ccc(CN2CCN(Cc3nc(C(C)C)cs3)CC2CCO)cc1", "note": "(stereo not shown)", "hERG current change (%, negative = inhibition) at 10uM": -82.2}, {"smiles": "Cc1cc(NC(=O)C(C)SCC(=O)OCC(=O)N(C)c2ccccc2)no1", "note": "(stereo not shown)", "hERG current change (%, negative = inhibition) at 10uM": -7}, {"smiles": "COc1ccc(CC(=O)Nc2c3c(nn2-c2cccc(C)c2C)CS(=O)(=O)C3)cc1", "hERG current change (%, negative = inhibition) at 10uM": -24.5}, {"smiles": "COc1ccc(C(=O)C2CCCN(C(=O)c3ccc(F)cc3)C2)cc1OC", "note": "(stereo not shown)", "hERG current change (%, negative = inhibition) at 10uM": -3.95}, {"smiles": "CCOC(=O)C1(CCCc2ccccc2)CCN(Cc2ccn[nH]2)CC1", "hERG current change (%, negative = inhibition) at 10uM": -73}, {"smiles": "CCOC(=O)CSc1nc2ccccc2c(=O)n1CC(C)C", "hERG current change (%, negative = inhibition) at 10uM": -35.3}, {"smiles": "CSc1sc(-c2nnc(SCC(=O)Nc3ccccc3)n2C)c2c1C=CCC2", "hERG current change (%, negative = inhibition) at 10uM": -2.35}, {"smiles": "O=C(COC(=O)c1cccnc1Cl)c1ccccc1", "hERG current change (%, negative = inhibition) at 10uM": -4.84}, {"smiles": "COC(=O)Nc1sc2c(c1C(N)=O)CCCCCC2", "hERG current change (%, negative = inhibition) at 10uM": 11.9}, {"smiles": "Cc1nn(C2CCCCC2)c(N)c1-c1ccccc1", "hERG current change (%, negative = inhibition) at 10uM": -3.53}, {"smiles": "CC1CCN(C(=O)c2ccc([N+](=O)[O-])o2)CC1", "hERG current change (%, negative = inhibition) at 10uM": 4.53}, {"smiles": "CCCC1=C(C(=O)OCC)C(c2c(C)nn(-c3ccccc3)c2Cl)C(C#N)=C(N)O1", "note": "(stereo not shown)", "hERG current change (%, negative = inhibition) at 10uM": -16.1}, {"smiles": "O=c1cc(N2CCCCC2)c(-c2ccccc2)nn1Cc1ccc(Cl)cc1", "hERG current change (%, negative = inhibition) at 10uM": -1.99}, {"smiles": "Cc1ccc2cccc(S(=O)(=O)Nc3c(C)n(C)n(-c4ccccc4)c3=O)c2n1", "hERG current change (%, negative = inhibition) at 10uM": -0.878}, {"smiles": "Cc1cc(C(=O)COc2cccc([N+](=O)[O-])c2)c(C)n1C1CC1", "hERG current change (%, negative = inhibition) at 10uM": -35.7}, {"smiles": "COc1ccc(/C=C/C(=O)Nc2ccccc2)cc1S(=O)(=O)N1CCOCC1", "hERG current change (%, negative = inhibition) at 10uM": -52.2}, {"smiles": "CSc1cccc(NC(=S)N(CCCN2CCCC2)Cc2cccn2Cc2ccc(Cl)cc2)c1", "hERG current change (%, negative = inhibition) at 10uM": -28.1}, {"smiles": "COc1cc(OC)cc(-c2c(-c3cccs3)c3cc(-c4cnc(OC)nc4)ccc3n2C)c1", "hERG current change (%, negative = inhibition) at 10uM": 1.57}, {"smiles": "O=C(c1ccc(CN2CCc3ccccc3C2)cc1)N1CCCCC1", "hERG current change (%, negative = inhibition) at 10uM": -9.72}, {"smiles": "Cc1sc2ncnc(N(C)Cc3ccco3)c2c1C", "hERG current change (%, negative = inhibition) at 10uM": -4.64}, {"smiles": "O=C(NC1CCCCC1)c1n[nH]c2c1CCCCC2", "hERG current change (%, negative = inhibition) at 10uM": 2.43}, {"smiles": "Cc1ccc2[nH]c3c(=O)n(CC(=O)N4CCN(C)CC4)ncc3c2c1", "hERG current change (%, negative = inhibition) at 10uM": -1.46}, {"smiles": "CCOC(=O)CN1N=C(c2ccc(C)cc2)CCC1=O", "hERG current change (%, negative = inhibition) at 10uM": -47.2}, {"smiles": "O=C1/C(=C\\c2ccc([N+](=O)[O-])cc2)CCc2ccccc21", "hERG current change (%, negative = inhibition) at 10uM": -6.6}, {"smiles": "O=C(Nc1ccc(OC(F)F)c(Cl)c1)[C@@H]1CCCN1C(=O)c1cccs1", "hERG current change (%, negative = inhibition) at 10uM": -74.3}, {"smiles": "CCc1cc(Cn2nc(-c3ccccc3)cc2C(=O)NCCOC)on1", "hERG current change (%, negative = inhibition) at 10uM": -9.96}, {"smiles": "CC(C)Cc1nnc(NC(=O)CCC(=O)N2CCC(C)CC2)s1", "hERG current change (%, negative = inhibition) at 10uM": 0.442}, {"smiles": "Cc1ccc(OCCN2CCN(c3nc(NCc4ccco4)c4ccccc4n3)CC2)cc1", "hERG current change (%, negative = inhibition) at 10uM": -62.6}, {"smiles": "COc1ccccc1-c1ccc(=O)n(CC(=O)NC2CCc3ccccc32)n1", "note": "(stereo not shown)", "hERG current change (%, negative = inhibition) at 10uM": 5.88}, {"smiles": "COc1ccc(C)cc1N/C(N)=N/c1nc(C)cc(C)n1", "hERG current change (%, negative = inhibition) at 10uM": -74.4}, {"smiles": "NC(=O)c1ccsc1NC(=O)COC(=O)C1CCCN1C(=O)c1cccs1", "note": "(stereo not shown)", "hERG current change (%, negative = inhibition) at 10uM": -63}, {"smiles": "COc1ccccc1NC(=S)N/N=C1\\CC(C)(C)Oc2ccc(O)cc21", "hERG current change (%, negative = inhibition) at 10uM": 0.968}, {"smiles": "COC(=O)c1ccc(NC(=O)CSc2nc(=O)cc(N)n2-c2ccccc2)cc1", "hERG current change (%, negative = inhibition) at 10uM": 12.8}, {"smiles": "Cc1ccc2c(c1)nnn2C1CCN(CC(=O)NNC(=O)c2ccco2)CC1", "hERG current change (%, negative = inhibition) at 10uM": 37.1}, {"smiles": "CN1CCN(c2nc3c(c(=O)n(C)c(=O)n3C)n2Cc2ccc(Cl)cc2)CC1", "hERG current change (%, negative = inhibition) at 10uM": -39.5}]}]}
